Measured values: PubChem BioAssay AID651863 (Broad Institute, 2012)
Results with a measured potency or affinity are listed apart. Values without a mark were called inactive. Active and inactive are the calls of the source.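 The calls were made as follows: active = compounds whose fitted half-maximal cell-killing dose is at most twice the top tested dose; inconclusive = flat curve with 30 to 70 percent signal loss, or poor fit; inactive = the rest.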

assay: kidney cell line viability loss – HEK293T, luminescence plate reader, powder samples, set 4, cytotoxicity control, dose response (AID 651863); details: CellTiter-Glo ATP luminescence, 48 h; series mostly up to 26 µM; activity change, negative = cytotoxicity: at the top concentration

Q: With `Cc1ccc(S(=O)(=O)Nc2cc(C(C(=O)OC(C)C)C(=O)C(F)(F)F)c(O)c3ccccc23)c(C)c1` (configuration not stated) as the molecule, how does the “activity change, negative = cytotoxicity” value read?
A: 5.36%

Q: Which “activity change, negative = cytotoxicity” value does the source give for `O=C(NCCCN1CCOCC1)c1ccccc1C(=O)NC[C@@H]1c2ccccc2CCN1C(=O)C1CCCCC1C(=O)O` (some centres not stated) here?
A: 21.1%

Q: Which “activity change, negative = cytotoxicity” value does the source give for `O=C(O)c1ccccc1C(=O)NC[C@@H]1c2ccccc2CCN1C(=O)[C@@H]1CCCC[C@@H]1C(=O)O` here?
A: -2.02%

Q: For `CCOC(=O)C(C(=O)OCC)c1cc(CN2C(=O)c3ccccc3C2=O)c2ccccc2n1`, which “activity change, negative = cytotoxicity” value is on record?
A: -6.23%

Q: For `O=C1c2ccccc2C(=O)N1CC1=NCCc2ccccc21`, which “activity change, negative = cytotoxicity” value is on record?
A: 10.7%

Q: With `O=C(NC[C@@H]1c2ccccc2CCN1C(=O)[C@@H]1CCCC[C@@H]1C(=O)O)c1ccccc1` as the molecule, how does the “activity change, negative = cytotoxicity” value read?
A: 6.54%

Q: Which “activity change, negative = cytotoxicity” value does the source give for `O=C(O)/C=C\C(=O)N1CCc2ccccc2C1CN1C(=O)c2ccccc2C1=O` (configuration not stated) here?
A: 13.3%

Q: For `COC(=O)C1CCCCC1C(=O)N1CCc2ccccc2C1CN1C(=O)c2ccccc2C1=O` (configuration not stated), which “activity change, negative = cytotoxicity” value is on record?
A: 22.2%

Q: With `Cc1ccc(S(=O)(=O)NC(=O)[C@@H]2c3ccccc3CCN2C(=O)[C@@H]2CCCC[C@@H]2C(=O)O)cc1` as the molecule, how does the outcome read?
A: inactive

Q: With `Cc1ccccc1S(=O)(=O)Nc1cc(C(C(=O)OC(C)C)C(=O)C(F)(F)F)c(O)c2ccccc12` (configuration not stated) as the molecule, how does the “activity change, negative = cytotoxicity” value read?
A: -9.77%

Q: With `O=C(O)C1CCCCC1C(=O)N1CCc2ccccc2C1CN1C(=O)c2ccccc2S1(=O)=O` (configuration not stated) as the molecule, how does the “activity change, negative = cytotoxicity” value read?
A: 13%

Q: For `Cc1cc(C)c(S(=O)(=O)Nc2nc(N(C)C)nc3ccccc23)c(C)c1`, which “activity change, negative = cytotoxicity” value is on record?
A: -0.85%

Q: With `O=C(O)CC(=O)N1CCc2ccccc2C1CN1C(=O)c2ccccc2C1=O` (configuration not stated) as the molecule, how does the “activity change, negative = cytotoxicity” value read?
A: -4.51%

Q: For `O=C(NC[C@@H]1c2ccccc2CCN1C(=O)[C@@H]1CCCC[C@@H]1C(=O)O)c1ccc(CCl)cc1`, which “activity change, negative = cytotoxicity” value is on record?
A: 30%

Q: For `NC(=O)c1ccccc1C(=O)NC[C@@H]1c2ccccc2CCN1C(=O)[C@@H]1CCCC[C@@H]1C(=O)O`, which “activity change, negative = cytotoxicity” value is on record?
A: 0.45%

Q: Which “activity change, negative = cytotoxicity” value does the source give for `NC(=O)[C@H]1CCCC[C@H]1C(=O)N1CCc2ccccc2[C@H]1CN1C(=O)c2ccccc2C1=O` here?
A: 2.88%

Q: With `Cc1cc(C)c(S(=O)(=O)Nc2cc(C(C(=O)OC(C)C)C(=O)C(F)(F)F)c(O)c3ccccc23)c(C)c1` (configuration not stated) as the molecule, how does the “activity change, negative = cytotoxicity” value read?
A: -5.11%

Q: Which “activity change, negative = cytotoxicity” value does the source give for `Cc1ccc(S(=O)(=O)NNc2nc(C(C(=O)OC(C)C)C(=O)C(F)(F)F)nc3ccccc23)cc1` (configuration not stated) here?
A: -4.99%

Q: For `O=C(O)C1CCCCC1C(=O)N1CCc2ccccc2[C@H]1C(=O)NCCc1ccccc1` (some centres not stated), which “activity change, negative = cytotoxicity” value is on record?
A: 0.206%

Q: Which activity change, negative = cytotoxicity does the source give for `O=C1c2ccccc2C(=O)N1CC1c2ccccc2CCN1C(=O)Cc1ccccc1` (configuration not stated) here?
A: 0.765% [at 6 µM]

Q: Which “activity change, negative = cytotoxicity” value does the source give for `O=C1c2ccccc2C(=O)N1C[C@H]1NCCc2ccccc21` here?
A: 15.7%

Q: Which “activity change, negative = cytotoxicity” value does the source give for `O=C(Cc1ccccc1)NC[C@@H]1c2ccccc2CCN1C(=O)[C@@H]1CCCC[C@@H]1C(=O)O` here?
A: 7.9%

Q: For `O=C(O)c1ccccc1C(=O)N1CCc2ccccc2C1CN1C(=O)c2ccccc2C1=O` (configuration not stated), which “activity change, negative = cytotoxicity” value is on record?
A: 19%

Q: For `C[C@H](NC(=O)C1CCCC[C@H]1C(=O)O)c1ccccc1` (mixture of isomers), which “activity change, negative = cytotoxicity” value is on record?
A: 21.3%

Q: For `O=C(O)C1CCCCC1C(=O)NCC1c2ccccc2CCN1C(=O)Cc1ccccc1` (configuration not stated), which “activity change, negative = cytotoxicity” value is on record?
A: -0.049%

Q: For `O=S(=O)(Nc1nc(NCC2CCCCC2)nc2ccccc12)c1ccccc1`, which “activity change, negative = cytotoxicity” value is on record?
A: 14.8%

Q: For `O=C(O)C1CCCCC1C(=O)N1CCc2ccccc2C1c1ccccc1` (configuration not stated), which “activity change, negative = cytotoxicity” value is on record?
A: -4.71%

Q: For `O=C(O)CCCC(=O)N1CCc2ccccc2C1CN1C(=O)c2ccccc2C1=O` (configuration not stated), which “activity change, negative = cytotoxicity” value is on record?
A: 15.4%

Q: Which “activity change, negative = cytotoxicity” value does the source give for `O=C1c2ccccc2C(=O)N1C[C@@H]1c2ccccc2CCN1C(=O)C1CCCCC1` here?
A: 13.3%

Q: For `O=C(O)[C@H]1CCCC[C@H]1C(=O)N1CCc2ccccc2[C@H]1CNc1nc(Cl)nc2ccccc12`, which “activity change, negative = cytotoxicity” value is on record?
A: -3.45%

Q: Which “activity change, negative = cytotoxicity” value does the source give for `O=C(Oc1cc(CN2C(=O)c3ccccc3C2=O)c2ccccc2[n+]1[O-])c1cccc(Cl)c1` here?
A: 13.3%

Q: For `O=C(O)[C@H]1C2C=CC(C2)[C@H]1C(=O)N1CCc2ccccc2C1CN1C(=O)c2ccccc2C1=O` (some centres not stated), which “activity change, negative = cytotoxicity” value is on record?
A: -5.44%
